Experimental data reported in the supplement of paper PMC10849652.
About 7,900 targets were measured; listed, in parts, are those with a hit and a random draw of the rest. About 0.6% of all pairs of compound and target were hits.

Tests used:
Assay in all cases: log2 fold change, soluble protein after heating vs DMSO (PISA); higher = thermal stabilisation; K562 cells, 10 uM, 30 min; active = over 0.2 and 3.5 SD of the protein, either way, in both replicates (recomputed)
[1] = compound: C1=CC=C(C=C1)[C@H](COC2=CC3=C(C=C2)NC(=O)N3)NC(=O)C4=CC=CN(C4=O)CC5=CC(=C(C=C5)F)F
Outline: (§1)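 Thermal stability values are relative to control samples and come from duplicates. They are expressed as log2 fold changes. For measurement, K562 cells (2×10^6 cells/mL) received 10 μM compound for 30 min, and aliquots were heated for 3 min over 48°C-58°C, pooled, and extracted at 4°C in PBS with 0.5% NP-40. Soluble protein, the supernatant after 21,000xg for 90 min, was quantified by TMTpro 16plex LC-MS/MS with equalised channel sums.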

[2] = compound: CC1=C(SC2=C1C(=N[C@H](C3=NN=C(N32)C)CC(=O)N)C4=CC=C(C=C4)Cl)C
Outline: as §1

[3] = compound: CC1=C2C(=CC=C1)N=C(N(C2=O)C3=CC=CC=C3C)CN4C=NC5=C(N=CN=C54)N
Outline: as §1

[4] = compound: Cc1sc2c(c1C)C(c1ccc(Cl)cc1)=N[C@@H](CC(=O)OC(C)(C)C)c1nnc(C)n1-2
Outline: as §1

[5] = compound: c1ccc([C@@H]2C[C@H]2NC2CCNCC2)cc1
Outline: as §1

Measured: log2 fold change

SOX5 (UniProt P35711)
inactive: [1] -0.033 | [2] 0.005 | [3] -0.058 | [4] -0.018 | [5] -0.022

SMIM20 isoform 2 (UniProt Q8N5G0)
inactive: [1] 0.019 | [2] -0.034 | [3] 0.081 | [4] -0.125 | [5] -0.1

TBCD (UniProt Q9BTW9)
inactive: [1] -0.028 | [2] 0.03 | [3] 0.101 | [4] -0.004 | [5] -0.03

SULT1A1 (UniProt P50225)
inactive: [1] -0.083 | [2] 0.064 | [3] -0.021 | [4] -0.06 | [5] -0.066

SPG11 (UniProt Q96JI7)
inactive: [1] 0.095 | [2] 0.05 | [3] 0.444 | [4] 0.24 | [5] 0.083

TFAM (UniProt Q00059)
Sequence of UniProt Q00059 (Q00059 whole entry, looked up): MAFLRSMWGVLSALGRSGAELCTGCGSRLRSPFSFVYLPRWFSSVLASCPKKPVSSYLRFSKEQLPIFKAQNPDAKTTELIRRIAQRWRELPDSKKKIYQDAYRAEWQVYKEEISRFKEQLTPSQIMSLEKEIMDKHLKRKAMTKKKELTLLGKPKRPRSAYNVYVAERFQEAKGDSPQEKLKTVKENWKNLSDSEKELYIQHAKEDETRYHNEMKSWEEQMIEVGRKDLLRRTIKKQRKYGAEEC
inactive: [1] 0.062 | [2] -0.046 | [3] -0.018 | [4] 0.108 | [5] 0.009

SPTBN1 (UniProt Q01082)
inactive: [1] -0.002 | [2] -0.033 | [3] 0.078 | [4] 0.027 | [5] 0.013

SMG1 (UniProt Q96Q15)
Sequence of UniProt Q96Q15 (Q96Q15 whole entry, looked up): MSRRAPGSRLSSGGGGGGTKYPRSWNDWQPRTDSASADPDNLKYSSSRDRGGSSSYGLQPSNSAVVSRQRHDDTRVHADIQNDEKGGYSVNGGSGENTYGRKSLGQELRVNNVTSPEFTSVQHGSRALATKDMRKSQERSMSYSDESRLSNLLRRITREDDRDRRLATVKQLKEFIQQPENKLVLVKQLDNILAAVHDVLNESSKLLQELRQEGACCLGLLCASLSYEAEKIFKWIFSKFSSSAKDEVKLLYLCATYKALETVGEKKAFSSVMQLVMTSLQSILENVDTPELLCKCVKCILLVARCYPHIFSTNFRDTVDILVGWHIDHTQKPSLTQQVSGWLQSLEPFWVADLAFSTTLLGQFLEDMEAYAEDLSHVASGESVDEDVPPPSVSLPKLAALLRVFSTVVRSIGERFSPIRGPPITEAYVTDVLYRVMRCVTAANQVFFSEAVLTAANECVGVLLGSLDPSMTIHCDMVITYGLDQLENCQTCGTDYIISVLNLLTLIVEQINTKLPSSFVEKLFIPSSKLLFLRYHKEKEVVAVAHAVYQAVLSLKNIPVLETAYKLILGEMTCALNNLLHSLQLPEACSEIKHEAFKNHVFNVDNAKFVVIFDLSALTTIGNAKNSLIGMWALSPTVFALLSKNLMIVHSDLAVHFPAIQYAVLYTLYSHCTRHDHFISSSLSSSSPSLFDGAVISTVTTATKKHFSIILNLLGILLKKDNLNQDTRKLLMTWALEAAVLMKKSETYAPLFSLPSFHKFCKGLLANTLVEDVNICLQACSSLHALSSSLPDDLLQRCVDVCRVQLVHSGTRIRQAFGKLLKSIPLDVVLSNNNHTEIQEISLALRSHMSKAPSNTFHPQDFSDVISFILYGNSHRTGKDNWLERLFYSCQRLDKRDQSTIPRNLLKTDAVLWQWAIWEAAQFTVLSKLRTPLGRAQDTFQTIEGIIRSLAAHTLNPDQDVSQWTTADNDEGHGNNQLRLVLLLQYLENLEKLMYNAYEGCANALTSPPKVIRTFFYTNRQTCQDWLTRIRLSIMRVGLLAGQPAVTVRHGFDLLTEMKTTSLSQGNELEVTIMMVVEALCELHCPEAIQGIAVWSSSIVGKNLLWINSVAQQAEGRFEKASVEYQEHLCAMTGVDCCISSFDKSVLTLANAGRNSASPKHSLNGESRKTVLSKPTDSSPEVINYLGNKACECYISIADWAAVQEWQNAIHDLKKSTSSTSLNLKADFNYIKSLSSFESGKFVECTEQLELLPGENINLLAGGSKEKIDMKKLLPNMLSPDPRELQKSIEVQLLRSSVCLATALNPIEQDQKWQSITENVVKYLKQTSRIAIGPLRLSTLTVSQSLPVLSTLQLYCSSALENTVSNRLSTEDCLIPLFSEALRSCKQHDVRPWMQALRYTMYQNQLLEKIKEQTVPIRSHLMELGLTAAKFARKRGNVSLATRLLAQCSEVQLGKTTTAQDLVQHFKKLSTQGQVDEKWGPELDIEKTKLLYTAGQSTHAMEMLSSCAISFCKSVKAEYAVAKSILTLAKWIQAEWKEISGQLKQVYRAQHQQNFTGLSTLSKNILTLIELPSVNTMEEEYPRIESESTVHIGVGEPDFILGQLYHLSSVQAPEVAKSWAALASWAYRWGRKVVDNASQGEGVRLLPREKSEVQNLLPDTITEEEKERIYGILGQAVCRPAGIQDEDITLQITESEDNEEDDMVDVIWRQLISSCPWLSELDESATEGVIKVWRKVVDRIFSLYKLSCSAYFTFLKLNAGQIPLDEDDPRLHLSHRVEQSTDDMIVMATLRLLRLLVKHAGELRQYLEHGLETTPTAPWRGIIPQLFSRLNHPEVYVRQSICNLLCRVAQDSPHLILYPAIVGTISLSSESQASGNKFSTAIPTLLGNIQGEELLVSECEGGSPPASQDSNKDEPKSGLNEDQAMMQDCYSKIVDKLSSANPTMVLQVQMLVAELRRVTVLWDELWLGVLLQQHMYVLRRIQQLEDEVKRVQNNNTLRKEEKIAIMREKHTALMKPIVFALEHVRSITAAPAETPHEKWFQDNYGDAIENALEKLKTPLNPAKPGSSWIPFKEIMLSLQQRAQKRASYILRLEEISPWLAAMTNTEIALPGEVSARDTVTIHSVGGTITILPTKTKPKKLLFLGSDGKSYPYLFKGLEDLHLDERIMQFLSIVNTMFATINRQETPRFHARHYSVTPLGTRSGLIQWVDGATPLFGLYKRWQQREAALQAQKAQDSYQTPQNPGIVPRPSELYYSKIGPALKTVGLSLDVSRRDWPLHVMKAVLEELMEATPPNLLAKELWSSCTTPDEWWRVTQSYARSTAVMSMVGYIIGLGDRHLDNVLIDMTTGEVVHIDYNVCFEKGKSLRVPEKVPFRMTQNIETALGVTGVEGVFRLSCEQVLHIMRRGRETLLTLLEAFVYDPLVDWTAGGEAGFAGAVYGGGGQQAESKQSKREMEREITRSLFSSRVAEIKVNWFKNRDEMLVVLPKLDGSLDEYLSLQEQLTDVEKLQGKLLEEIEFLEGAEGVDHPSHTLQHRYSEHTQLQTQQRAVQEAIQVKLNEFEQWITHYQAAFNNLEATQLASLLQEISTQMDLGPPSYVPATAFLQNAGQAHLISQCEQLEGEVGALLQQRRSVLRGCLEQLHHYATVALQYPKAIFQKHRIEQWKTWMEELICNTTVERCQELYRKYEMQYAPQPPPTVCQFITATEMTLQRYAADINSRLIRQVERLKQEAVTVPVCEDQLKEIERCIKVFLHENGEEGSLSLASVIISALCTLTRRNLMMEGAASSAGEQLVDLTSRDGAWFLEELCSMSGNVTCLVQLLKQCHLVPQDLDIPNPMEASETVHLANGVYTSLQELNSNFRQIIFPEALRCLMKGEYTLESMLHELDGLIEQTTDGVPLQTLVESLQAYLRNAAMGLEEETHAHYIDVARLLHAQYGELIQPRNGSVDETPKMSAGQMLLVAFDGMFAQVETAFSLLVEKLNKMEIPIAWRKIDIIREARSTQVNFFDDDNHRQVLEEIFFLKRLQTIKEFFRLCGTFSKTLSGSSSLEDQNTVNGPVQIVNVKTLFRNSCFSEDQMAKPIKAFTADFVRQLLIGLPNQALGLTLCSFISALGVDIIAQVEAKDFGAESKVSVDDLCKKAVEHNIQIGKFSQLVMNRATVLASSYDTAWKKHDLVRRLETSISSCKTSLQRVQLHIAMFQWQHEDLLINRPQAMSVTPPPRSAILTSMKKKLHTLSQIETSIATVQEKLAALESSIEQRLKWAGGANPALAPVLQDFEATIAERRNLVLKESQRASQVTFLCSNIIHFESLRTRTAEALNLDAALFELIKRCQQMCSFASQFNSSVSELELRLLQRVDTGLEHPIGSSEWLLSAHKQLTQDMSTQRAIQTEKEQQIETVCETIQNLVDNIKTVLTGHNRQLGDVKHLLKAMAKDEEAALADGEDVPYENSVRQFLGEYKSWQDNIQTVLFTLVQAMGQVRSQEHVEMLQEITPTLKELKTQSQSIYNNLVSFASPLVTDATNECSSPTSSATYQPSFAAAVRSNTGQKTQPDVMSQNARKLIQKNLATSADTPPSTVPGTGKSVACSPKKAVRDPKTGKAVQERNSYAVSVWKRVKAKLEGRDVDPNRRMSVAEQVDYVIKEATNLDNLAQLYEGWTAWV
inactive: [1] -0.104 | [2] 0.003 | [3] -0.004 | [4] 0.02 | [5] -0.071

TIMM21 (UniProt Q9BVV7)
inactive: [1] -0.02 | [2] 0.052 | [3] 0.024 | [4] 0.004 | [5] -0.048

TK1 (UniProt K7ERV3)
inactive: [1] 0.038 | [2] 0.091 | [3] 0.083 | [4] 0.029 | [5] 0.015

SRP68 (UniProt Q9UHB9)
inactive: [1] -0.041 | [2] 0.022 | [3] 0.039 | [4] 0.092 | [5] -0.029

SLC7A6OS (UniProt Q96CW6)
Sequence of UniProt Q96CW6 (Q96CW6 whole entry, looked up): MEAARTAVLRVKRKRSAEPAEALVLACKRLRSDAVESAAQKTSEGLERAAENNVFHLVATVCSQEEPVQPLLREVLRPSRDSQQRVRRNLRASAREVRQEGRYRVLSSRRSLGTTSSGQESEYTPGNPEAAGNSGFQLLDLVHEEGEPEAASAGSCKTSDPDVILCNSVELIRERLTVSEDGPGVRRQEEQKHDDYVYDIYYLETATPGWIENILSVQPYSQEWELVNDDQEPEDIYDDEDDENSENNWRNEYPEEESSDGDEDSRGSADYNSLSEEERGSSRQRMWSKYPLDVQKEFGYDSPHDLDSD
inactive: [1] -0.026 | [2] -0.043 | [3] 0.03 | [4] 0.012 | [5] 0.032

TELO2 (UniProt Q9Y4R8)
inactive: [1] -0.031 | [2] -0.05 | [3] 0.037 | [4] 0.039 | [5] 0.005

SNW1 (UniProt Q13573)
Sequence of UniProt Q13573 (Q13573 whole entry, looked up): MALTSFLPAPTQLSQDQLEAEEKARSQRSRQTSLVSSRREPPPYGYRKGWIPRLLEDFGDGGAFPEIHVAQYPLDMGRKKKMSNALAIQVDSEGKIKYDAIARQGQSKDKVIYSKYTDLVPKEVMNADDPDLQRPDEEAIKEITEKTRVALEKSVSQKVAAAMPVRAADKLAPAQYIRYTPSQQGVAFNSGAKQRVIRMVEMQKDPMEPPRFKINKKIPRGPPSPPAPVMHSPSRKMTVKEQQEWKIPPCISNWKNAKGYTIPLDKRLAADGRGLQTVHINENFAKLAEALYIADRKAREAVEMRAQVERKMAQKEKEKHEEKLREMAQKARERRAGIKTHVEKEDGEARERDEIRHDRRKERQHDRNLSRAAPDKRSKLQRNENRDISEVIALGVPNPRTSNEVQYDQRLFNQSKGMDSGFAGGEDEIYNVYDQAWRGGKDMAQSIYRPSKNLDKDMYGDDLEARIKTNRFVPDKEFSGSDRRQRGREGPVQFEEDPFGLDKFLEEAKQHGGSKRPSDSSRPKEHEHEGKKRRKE
inactive: [1] 0.03 | [2] 0.015 | [3] -0.036 | [4] 0.055 | [5] -0.035

TGFBRAP1 (UniProt Q8WUH2)
inactive: [1] -0.021 | [2] 0.03 | [3] 0.075 | [4] -0.105 | [5] -0.004

TARS2 (UniProt Q9BW92)
inactive: [1] -0.018 | [2] 0.025 | [3] 0.101 | [4] -0.019 | [5] -0.023

SLC7A6 (UniProt Q92536)
inactive: [1] -0.063 | [2] 0.023 | [3] 0.053 | [4] 0.012 | [5] 0.06

TAX1BP1 (UniProt Q86VP1)
inactive: [1] -0.008 | [2] 0.09 | [3] 0.042 | [4] 0.029 | [5] -0.007

TFR2 (UniProt Q9UP52)
inactive: [1] 0.01 | [2] 0.018 | [3] 0.004 | [4] 0.007 | [5] 0.026

SLC38A9 (UniProt Q8NBW4)
inactive: [1] 0.053 | [2] -0.019 | [3] 0.065 | [4] -0.014 | [5] 0.042

SLC25A38 (UniProt Q96DW6)
inactive: [1] 0.014 | [2] 0.034 | [3] -0.035 | [4] -0.035 | [5] 0.014

TBP (UniProt P20226)
Sequence of UniProt P20226 (P20226 whole entry, looked up): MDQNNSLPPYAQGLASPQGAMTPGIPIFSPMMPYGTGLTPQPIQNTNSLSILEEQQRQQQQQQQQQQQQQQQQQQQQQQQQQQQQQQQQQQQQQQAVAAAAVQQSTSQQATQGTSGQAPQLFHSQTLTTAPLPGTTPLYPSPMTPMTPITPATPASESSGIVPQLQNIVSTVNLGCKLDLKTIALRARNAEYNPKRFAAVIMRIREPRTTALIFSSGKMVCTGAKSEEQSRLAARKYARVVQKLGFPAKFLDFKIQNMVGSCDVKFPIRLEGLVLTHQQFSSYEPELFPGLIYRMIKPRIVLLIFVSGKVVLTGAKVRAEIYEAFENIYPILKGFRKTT
inactive: [1] 0.016 | [2] 0.314 | [3] -0.158 | [4] 0.144 | [5] 0.07

TM9SF4 (UniProt Q92544)
inactive: [1] -0.038 | [2] 0.008 | [3] -0.001 | [4] -0.047 | [5] -0.032

STOM (UniProt P27105)
inactive: [1] 0.06 | [2] -0.019 | [3] -0.014 | [4] -0.021 | [5] 0.082
